Each structure is given as a SMILES string. Results filed as inconclusive are left out. Activity calls are given as the source filed them. Unless noted, the call rests on the fitted dose curve; in most records, active means well fitted curve in either direction with a large enough effect (not every such curve was filed as active); inconclusive means small, poorly fitted or top-dose-only effect, or another doubt; inactive means flat fitted curve, though single readings scatter. A value given as a limit tells only on which side of the number the result lay.

Here are results for seven compounds from PubChem BioAssay (NCATS).

In assay [1] the target is Lysosomal acid glucosylceramidase (Homo sapiens) (UniProt P04062). Kind of assay: Glucocerebrosidase-p2 (AID 348; in the data active means potency below about 10 µM; further: potency means the concentration at half of the fitted maximal effect). The note with it: purified GBA, blue fluorogenic substrate, 40 min. The procedure, abridged: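 Normal human glucocerebrosidase (0.2 nM) with blue fluorogenic substrate (80 uM final) in citrate/phosphate pH 5.9 with 10mM sodium taurocholate, 0.01% tween-20; 40 min RT, NaOH/glycine stop; fluorescence Ex 365/Em 440; AC50 from a titration from 0.6 nM upwards.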
Lysosomal acid glucosylceramidase (Homo sapiens), sequence (P04062 whole entry, looked up): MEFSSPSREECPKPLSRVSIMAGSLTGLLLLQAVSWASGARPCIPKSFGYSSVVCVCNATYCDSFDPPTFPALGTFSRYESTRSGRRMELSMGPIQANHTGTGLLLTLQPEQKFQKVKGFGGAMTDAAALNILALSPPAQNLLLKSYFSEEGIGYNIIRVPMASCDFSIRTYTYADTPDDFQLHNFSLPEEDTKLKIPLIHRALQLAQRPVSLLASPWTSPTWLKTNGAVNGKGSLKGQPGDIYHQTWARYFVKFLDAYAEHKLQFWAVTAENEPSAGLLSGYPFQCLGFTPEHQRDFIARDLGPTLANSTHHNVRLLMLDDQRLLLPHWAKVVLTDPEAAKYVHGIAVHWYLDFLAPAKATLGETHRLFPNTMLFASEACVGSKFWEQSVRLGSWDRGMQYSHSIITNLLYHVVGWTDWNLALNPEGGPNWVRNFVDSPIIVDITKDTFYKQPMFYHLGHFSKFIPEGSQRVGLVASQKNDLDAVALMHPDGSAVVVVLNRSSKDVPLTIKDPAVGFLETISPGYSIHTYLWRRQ

Assay [2] in a line: AP1 Signaling Pathway (AID 357). Further: on the % scale 0 is the no-effect control and ±100 the full control effect. The note with it: ME-180 AP-1-bla reporter, EGF-induced, beta-lactamase ratio, 5 h; at 7.69 µM (top of the series) unless noted. The procedure, abridged: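 AP-1-bla ME-180 cells, Opti-MEM + 0.5% dialyzed FBS, plated overnight 37 °C. Cpd titration + EC50 EGF, 5 h 37 °C. CCF4 2.5 h RT; ex 405, em 460/530 ratio → %activity, AC50.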
Assay [3] in a line: NFAT Signaling Pathway (AID 444).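 Further: carbachol stimulus at about its EC50 of 1 µM final; on the % scale 0 is the no-effect control and ±100 the full control effect.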 The note with it: Jurkat NFAT-bla M1, carbachol, beta-lactamase ratio, 5 h; at 7.69 µM (top of the series) unless noted. The essentials: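 Read-out: CCF4 FRET ratio (460 nm/530 nm) after 1 h RT dye loading, used for %activity and AC50 from titration series. Cells: Jurkat NFAT-β-lactamase/M1 line, treated with compound plus 1 uM carbachol for 5 h, 37 °C.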

Assay [4] is described as follows: Stat Signaling Pathway (AID 446).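 Further: ME-180 cervical cancer cells given 40 pM IL-6 alongside compound; SIE-controlled beta-lactamase reporter measured as 460/530 nm FRET emission ratio; on the % scale 0 is the no-effect control and ±100 the full control effect.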 The note with it: ME-180 SIE beta-lactamase reporter, IL-6 stimulated, 5 h; at 7.69 µM (top of the series) unless noted. The procedure, abridged:
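FRET read-out (405 nm excitation, 460/530 nm emission) of a beta-lactamase reporter under a STAT-inducible element in ME-180 cervical carcinoma cells. Cells with compound receive 40 pM IL-6 for 5 h. Values are normalised to AC90 stimulation and AC90 JAK-inhibitor controls.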

Assay [5] concerns the target Glucocorticoid receptor (Homo sapiens) (UniProt P04150). Kind of assay: GR-EFC Redistribution (AID 451; calls by dose curve; further: potency means the concentration at half of the fitted maximal effect). The note with it: CHO-K1 GR-EFC translocation, beta-gal luminescence, 2 h. The procedure, abridged:
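Translocation of GR-ED fusion to nuclear EA restores b-gal, read by luminescence after 1 h room-temperature detection. Engineered CHO-K1 biosensor cells, 1,000/well, exposed 2 h at 37 C to titrations up to 46 uM final.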

For assay [6], the target named is Mitogen-activated protein kinase 10 (Mus musculus) (UniProt Q61831). As to the kind of experiment: JNK3 AlphaScreen Assay (AID 530).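 Further: kinase came from lysate of stimulated human HepG2 cells; signal reports phosphorylation of biotinylated GST-cJun 1-79 at Ser73 with 10 µM ATP; on the % scale 0 is the no-effect control and ±100 the full control effect.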 The note with it: JNK3 lysate, c-Jun phosphorylation; series mostly up to 57.1 µM. The procedure, abridged: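 Kinase buffer: 20 mM Tris-HCl pH 7.6, 10 mM MgCl2, 1 mM DTT, 0.1 mM Na3VO4, 0.01% Tween-20; ATP 10 uM. Substrate biotin-GST-cJun(1-79), enzyme from activated HepG2 lysates. Detection by Ser73 phospho-antibody AlphaScreen.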
A general note: Bead proximity is the source of the signal in Alpha formats.

The target in assay [7] is 3',5'-cyclic-AMP phosphodiesterase 4B (Homo sapiens) (UniProt Q07343). Kind of assay: qHTS Assay for Inhibitors of PDE-IV (AID 607; active means well fitted activation curve with a large enough effect in the main read-out, with a control signal flat, not every such curve was filed as active; further: % of control where 0% means no effect). The note with it: HEK293 ACTOne CNG channel cells, membrane potential fluorescence; series mostly up to 22.9 µM. The essentials: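 Cell-based read-out of cAMP via a modified cyclic nucleotide-gated channel and membrane potential dye (535/590 nm) in HEK293 cells expressing PDE4 endogenously. Compounds tested up to 22.9 uM final; 100 uM RO 20-1724 reference.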
3',5'-cyclic-AMP phosphodiesterase 4B (Homo sapiens), sequence (Q07343 whole entry, looked up): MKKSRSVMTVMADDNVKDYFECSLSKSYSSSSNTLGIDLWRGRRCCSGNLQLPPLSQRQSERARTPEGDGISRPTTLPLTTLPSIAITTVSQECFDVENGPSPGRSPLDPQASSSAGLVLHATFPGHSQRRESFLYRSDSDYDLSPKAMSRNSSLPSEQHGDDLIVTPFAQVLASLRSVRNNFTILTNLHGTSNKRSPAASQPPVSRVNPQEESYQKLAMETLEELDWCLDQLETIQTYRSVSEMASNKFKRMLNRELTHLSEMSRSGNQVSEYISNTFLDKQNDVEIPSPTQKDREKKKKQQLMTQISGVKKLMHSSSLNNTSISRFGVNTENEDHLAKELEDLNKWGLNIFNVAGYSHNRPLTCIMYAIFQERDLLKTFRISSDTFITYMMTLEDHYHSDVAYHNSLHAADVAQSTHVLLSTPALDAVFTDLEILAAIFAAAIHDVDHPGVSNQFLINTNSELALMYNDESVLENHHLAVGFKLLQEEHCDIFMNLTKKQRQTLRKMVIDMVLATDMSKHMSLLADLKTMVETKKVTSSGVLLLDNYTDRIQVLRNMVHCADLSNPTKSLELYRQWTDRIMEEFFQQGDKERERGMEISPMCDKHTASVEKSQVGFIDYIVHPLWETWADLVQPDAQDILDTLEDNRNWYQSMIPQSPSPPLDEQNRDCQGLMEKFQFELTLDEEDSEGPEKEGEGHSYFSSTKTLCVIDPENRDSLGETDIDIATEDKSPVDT
In general terms: In qHTS, concentration-response curves come from the screen itself.

Assay [8] in a line: qHTS Assay for Lipid Storage Modulators (AID 1519; calls by dose curve). To be noted: Drosophila S3 cells, BODIPY lipid droplet/cell ratio, laser cytometry, cells loaded with oleic acid; for activity change, negative = inhibition: at 57.5 µM (top of the series). The procedure, abridged:
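Cells seeded at 5,000 per well were treated with compounds over a concentration series and loaded with oleic acid (400 uM, as added). Lipid droplet fluorescence (488 nm excitation, 500-530 nm channel) was read by laser-scanning cytometry and normalized to 20 uM Triacsin C.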

Assay [9] can be described thus: Primary qHTS for small molecule stabilizers of the endoplasmic reticulum resident proteome: Secreted ER Calcium Modulated Protein (SERCaMP) assay (AID 1508630; active means well fitted curve in the direction sought with a large enough effect; an effect the other way counts as inactive or inconclusive; further: on the % scale 0 is the no-effect control and ±100 the full control effect). The note with it: SH-SY5Y GLuc-SERCaMP (Gaussia luciferase released on ER calcium loss) secretion, thapsigargin, luminescence; series mostly up to 38.4 µM. The essentials:
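The SH-SY5Y reporter protocol was run at 3 concentrations up to 38.3 uM (primary) or 11 concentrations (follow-up): 16 h compound, 100 nM thapsigargin for 4 h, then extracellular luciferase luminescence.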

Assay [10] addresses Cytochrome P450 3A4 (Homo sapiens) (UniProt P08684). Kind of assay: qHTS Assay for Activators of Cytochrome P450 3A4 (AID 885; active means well fitted curve in the direction sought with a large enough effect; an effect the other way counts as inactive or inconclusive; further: nearly all actives have a fitted effect of over 65% in size; further: potency means the concentration at half of the fitted maximal effect). The note with it: recombinant CYP3A4, Luciferin-PPXE luminescence, 60 min; series mostly up to 57.1 µM. The essentials: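 Luminescent readout of luciferin formed from 25 uM Luciferin-PPXE (KM level) by 20 nM CYP3A4 in 200 mM KPO4, with 60 min NADPH-driven reaction at room temperature after 10 min compound exposure. Ketoconazole (57 uM) defined 100% inhibition.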

The target of assay [11] is Cytochrome P450 2D6 (Homo sapiens) (UniProt P10635). Kind of assay: qHTS Assay for Inhibitors and Substrates of Cytochrome P450 2D6 (AID 891; active means well fitted curve in the direction sought with a large enough effect; an effect the other way counts as inactive or inconclusive; further: potency means the concentration at half of the fitted maximal effect; nearly all actives have a fitted effect of over 60% in size). The note with it: recombinant CYP2D6, luciferin-ME EGE luminescence; series mostly up to 57.1 µM. The essentials:
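Luminescent read-out of luciferin formed by 5 nM human CYP2D6 demethylating 30 uM Luciferin-ME EGE (Km level) over 60 min at room temperature after NADPH regeneration addition. Data normalized to full inhibition by 1.43 uM quinidine.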

Assay [12] concerns the target Cytochrome P450 3A4 (Homo sapiens) (UniProt P08684). As to the kind of experiment: qHTS Assay for Inhibitors and Substrates of Cytochrome P450 3A4 (AID 884; active means well fitted curve in the direction sought with a large enough effect; an effect the other way counts as inactive or inconclusive; further: on the % scale 0 is the no-effect control and ±100 the full control effect; nearly all actives have a fitted effect of over 50% in size). The note with it: recombinant CYP3A4, Luciferin-PPXE luminescence; series mostly up to 57.1 µM. The procedure, abridged:
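Luminescent readout of luciferin produced by CYP3A4 (20 nM) dealkylation of Luciferin-PPXE, 25 uM (its KM). NADPH-driven reaction ran 60 min at RT after 10 min compound preincubation; data scaled to 57 uM ketoconazole as 100% inhibition.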

Assay [13] in a line: qHTS Assay for Identification of Small Molecule Agonists for Hypoxia Response Element Signaling Pathway (AID 914; active means well fitted activation curve with a large enough effect in the signal ratio, with a control signal flat, not every such curve was filed as active; the % refers to the signal ratio; further: % of control where 0% means no effect). To be noted: ME-180 (cervical carcinoma) HRE-bla reporter, beta-lactamase ratio, CoCl2, 17 h; activation: stronger effect = higher value. The essentials: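 Reporter activity (beta-lactamase, CCF4 460nm/530nm ratio) in HRE-bla ME-180 cells is recorded after 17 h compound exposure with EC50 CoCl2 at 37 degrees Celsius. AC50 values come from titration data.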

Setting [14] is: measured here: cell count channel max response.
[15] abbreviates: measured here: lipid channel max response.

Glucocorticoid receptor (Homo sapiens), sequence (P04150 whole entry, looked up, the tested form may be a part): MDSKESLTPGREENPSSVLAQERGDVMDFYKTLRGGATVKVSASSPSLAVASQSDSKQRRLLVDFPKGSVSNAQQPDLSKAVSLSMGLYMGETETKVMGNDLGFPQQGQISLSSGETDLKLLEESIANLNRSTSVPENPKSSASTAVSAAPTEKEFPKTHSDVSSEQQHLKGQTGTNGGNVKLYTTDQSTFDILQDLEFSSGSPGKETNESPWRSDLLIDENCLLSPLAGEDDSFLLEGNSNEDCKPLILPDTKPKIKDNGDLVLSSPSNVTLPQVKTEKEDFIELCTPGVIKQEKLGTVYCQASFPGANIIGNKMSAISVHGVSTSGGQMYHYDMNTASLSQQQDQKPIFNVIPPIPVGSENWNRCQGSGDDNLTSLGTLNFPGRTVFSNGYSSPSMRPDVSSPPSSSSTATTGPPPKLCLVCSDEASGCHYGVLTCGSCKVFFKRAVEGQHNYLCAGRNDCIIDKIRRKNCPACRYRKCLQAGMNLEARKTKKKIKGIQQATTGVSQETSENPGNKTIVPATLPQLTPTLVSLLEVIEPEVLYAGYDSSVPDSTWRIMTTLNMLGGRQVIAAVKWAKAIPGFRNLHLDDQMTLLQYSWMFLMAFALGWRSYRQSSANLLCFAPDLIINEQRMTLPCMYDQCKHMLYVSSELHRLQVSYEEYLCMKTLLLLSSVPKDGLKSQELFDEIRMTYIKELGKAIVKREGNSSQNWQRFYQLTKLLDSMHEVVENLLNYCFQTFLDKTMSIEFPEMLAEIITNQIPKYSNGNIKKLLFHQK
Cytochrome P450 3A4 (Homo sapiens), sequence (P08684 whole entry, looked up): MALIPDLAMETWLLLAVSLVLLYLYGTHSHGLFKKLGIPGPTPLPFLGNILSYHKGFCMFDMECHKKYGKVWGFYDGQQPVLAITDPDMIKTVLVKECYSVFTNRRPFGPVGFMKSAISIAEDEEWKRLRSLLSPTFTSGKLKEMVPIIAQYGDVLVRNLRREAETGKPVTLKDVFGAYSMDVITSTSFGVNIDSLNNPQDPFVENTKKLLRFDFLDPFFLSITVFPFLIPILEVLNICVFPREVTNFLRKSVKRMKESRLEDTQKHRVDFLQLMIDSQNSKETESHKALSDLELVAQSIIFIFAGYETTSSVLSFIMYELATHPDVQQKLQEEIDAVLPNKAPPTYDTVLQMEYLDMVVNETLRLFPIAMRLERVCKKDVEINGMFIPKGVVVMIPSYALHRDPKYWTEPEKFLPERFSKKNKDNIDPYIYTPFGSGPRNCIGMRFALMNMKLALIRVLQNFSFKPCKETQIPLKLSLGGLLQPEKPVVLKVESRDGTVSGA
Cytochrome P450 2D6 (Homo sapiens), sequence (P10635 whole entry, looked up): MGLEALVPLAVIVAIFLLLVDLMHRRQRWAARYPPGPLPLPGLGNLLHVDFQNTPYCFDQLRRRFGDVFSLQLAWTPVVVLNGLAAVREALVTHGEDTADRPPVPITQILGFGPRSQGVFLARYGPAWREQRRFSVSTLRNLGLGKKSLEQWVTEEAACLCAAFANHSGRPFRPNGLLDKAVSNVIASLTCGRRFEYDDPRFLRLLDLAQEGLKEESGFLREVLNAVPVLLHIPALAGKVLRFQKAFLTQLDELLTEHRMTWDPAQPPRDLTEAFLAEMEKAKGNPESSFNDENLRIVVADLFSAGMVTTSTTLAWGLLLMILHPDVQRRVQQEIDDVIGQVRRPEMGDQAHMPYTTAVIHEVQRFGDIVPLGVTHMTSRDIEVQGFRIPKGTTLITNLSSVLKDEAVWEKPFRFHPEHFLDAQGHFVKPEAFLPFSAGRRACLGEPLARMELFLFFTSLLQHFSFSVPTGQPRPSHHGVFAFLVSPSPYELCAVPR

On to `O=C(c1ccncc1)N1CCC[C@@]2(CCN(c3ccncc3)C2)C1`, for which the Potency in [1] is > 11.4 µM (inactive); in assay [5], > 46 µM (inactive). Besides, the activity change, negative = inhibition was -13.7% (inactive) in assay [2], -14.9% (inactive) in [3] and 3.8% (inactive) in [8]. In addition, the activity, negative = inhibition in [4] was -3.85% (inactive). Moreover, the Potency entry in assay [6] and in assay [7] was “inactive” each time. Further, the figures for the max response in assay [8] (setting [14]) and in assay [8] (setting [15]) were 9.21% and 15%, respectively. The result in assay [9] was inactive.
Turning to `N#Cc1cccc(NC(=O)N2CC[C@@]3(CCCN(C(=O)c4cnccn4)C3)C2)c1`, the Potency is > 11.4 µM (inactive) in assay [1] and > 46 µM (inactive) in assay [5]. The activity change, negative = inhibition in [2] was -6.32% (inactive); in [3] it was 12.8% (inactive); in [8] it was 8.9% (inactive). Moreover, in assay [4], the activity, negative = inhibition was 3.28% (inactive). In addition, the Potency result in assay [6] and in assay [7] was “inactive” each time. Moreover, the max response turned out to be 14.7% in [8] (setting [14]) and 23.6% in [8] (setting [15]). The result in assay [9] was inactive.
In the case of `Cn1cccc1C(=O)N1CCC2(CC1)CN(C(c1ccccc1)c1ccccc1)C2`, the Potency was > 11.4 µM (inactive) in assay [1], > 46 µM (inactive) in assay [5], 15.8 µM (active) in assay [10] and 3.16 µM (active) in assay [11]. Moreover, the activity change, negative = inhibition in assay [2] was 14.4% (inactive); in assay [3], -18.7% (inactive); in assay [8] it was -5.27% (inactive). In addition, in assay [4], the activity, negative = inhibition was -4.09% (inactive). The Potency result in assay [6] and in assay [7] was “inactive” in each case. Further, the max response in assay [8] (setting [14]) was -6.77%; in [8] (setting [15]), -9.88%. In [9], the outcome was inactive.
Consider `CC(=O)N1CCC2(CCCN(C(=O)Nc3cccc(C#N)c3)C2)CC1`, for which the Potency in [1] is > 11.4 µM (inactive); in assay [5], > 46 µM (inactive). Moreover, the activity change, negative = inhibition is -1.46% (inactive) in assay [2], -5.5% (inactive) in assay [3] and 0.477% (inactive) in assay [8]. For the same compound, the activity, negative = inhibition in [4] is 4.81% (inactive). Moreover, the Potency result in [6] and in [7] was “inactive” each time. Besides, the max response in assay [8] (setting [14]) was 12.8%; in [8] (setting [15]) it was 15.6%. In addition, in [9], the outcome was inactive.
Turning to `O=C(Nc1ccccc1)N1CC[C@@]2(CCCN(C(=O)c3ccncc3)C2)C1`, the Potency in assay [1] was > 11.4 µM (inactive); in assay [5], > 46 µM (inactive). Besides, the activity change, negative = inhibition in [2] is -15.8% (inactive); in [3] it was -4.67% (inactive); in assay [8], 1.5% (inactive). The activity, negative = inhibition in assay [4] is -5.93% (inactive). The Potency entry in assay [6], in [7] and in assay [10] was “inactive” in each case. Further, the max response stood at 13.8% in assay [8] (setting [14]) and 15.1% in assay [8] (setting [15]). Besides, the outcome in assay [9] was inactive.
For `COc1ccc(C(=O)N2CCC3(CC2)CCN(c2ccccc2)CC3)cc1`, the Potency in assay [1] is > 11.4 µM (inactive); in [5], > 46 µM (inactive). Further, the activity change, negative = inhibition in assay [2] was -11.8% (inactive); in assay [3], 1.53% (inactive); in assay [8], 4.37% (inactive). Moreover, the activity, negative = inhibition in assay [4] was -8.92% (inactive). For the same compound, the Potency result in [6], in assay [7] and in assay [12] was “inactive” in each case. Besides, the activation in [13] was -13.6% (inactive). The max response is 9.05% in assay [8] (setting [14]) and 17.4% in [8] (setting [15]). Moreover, the result in assay [9] was inactive.
Turning to `Cn1cccc1C(=O)N1CCC[C@@]2(CCN(C(=O)Nc3cccc(C#N)c3)C2)C1`, the Potency in assay [1] is > 11.4 µM (inactive); in [5] it was > 46 µM (inactive). In addition, the activity change, negative = inhibition was -6.67% (inactive) in [2], 10.5% (inactive) in assay [3] and 5.85% (inactive) in assay [8]. In assay [4], the activity, negative = inhibition was -3.81% (inactive). Moreover, the Potency entry in [6], in assay [7] and in assay [10] was “inactive” in each case. In addition, the max response in assay [8] (setting [14]) is 14.3%; in [8] (setting [15]) it was 24.9%. Also, the result in assay [9] was inactive.
